66 compounds from PubChem BioAssay AID1981 (Southern Research Specialized Biocontainment Screening …, 2009) can be followed below.

Molecules are shown by their SMILES. About 480 (22%) of roughly 2,200 compounds were called active. The rule behind the calls is not given here. These entries were drawn from the full list. Entries with a potency or affinity are not part of this list.

This experiment is described as follows: S. Typhimurium GFP fluorescence modified counterscreen for PhoP regulon inhibitor project dose response (AID 1981). Particulars: 4 h; series mostly up to 150 µM. Background: Counterscreens check selectivity or assay interference.
In the case of `NNc1nc2c(-c3cccc(C(F)(F)F)c3)nnn2c2ccccc12`, the compound was called inactive.

With `O=C(Nc1ccc(Br)cc1)c1ccc(F)c(S(=O)(=O)NCc2cccs2)c1`, the outcome was inactive. In the case of `Cc1cc(C)cc(CC(Cc2nc3ccccc3[nH]2)c2nc3ccccc3[nH]2)c1` (stereo unspecified) it was “inactive”; in that of `O=C(/C=C/c1ccco1)NC(=S)Nc1ccc(N2CCCC2)cc1`, “inactive”. For the compound `Cc1cc2ncn(C3CC(=O)N(Cc4ccc(N5CCCC5=O)cc4)C3=O)c2cc1C` (stereo unspecified), the compound was classed as inactive. In the case of `O=C(NC(=Nc1ccccc1)N1CCOCC1)Nc1ccccc1`, the compound was classed as inactive. Consider `Cc1ccc(NC(=O)NCC2CCN(Cc3cccc(Cl)c3)CC2)cc1Cl`, for which the outcome was inactive. Regarding `Cc1ccc(NC(=O)c2cc(S(=O)(=O)N3CCC4(CC3)OCCO4)ccc2F)cc1`, the compound was classed as inactive. In the case of `COc1ccc(-c2cc(-c3ccc(OC)c(OC)c3)n[nH]2)c(O)c1` it was “inactive”; in that of `COc1ccc(-c2ccc(C#N)c(SCC(=O)NCCc3ccccc3)n2)cc1OC`, “inactive”; in that of `Cc1cc(C)n2c(SCC(=O)NCc3ccco3)nnc2n1`, “inactive”.

For the compound `Cc1ccc(C(=O)C2COC(=O)C2)cc1` (stereo unspecified), the call was inactive. Turning to `COc1ccc(C2COC(=O)C2=N)c(NC(=O)c2ccc(Cl)cc2)c1` (stereo unspecified), the outcome was inactive. To `COc1ccc(OC)c(C(C(=O)NCc2ccco2)N(C(=O)Cn2nnc3ccccc32)C(C)C)c1` (stereo unspecified) belongs “inactive”; to `O=C(NCc1cccnc1)c1ccc(Cl)cc1[N+](=O)[O-]`, “inactive”. `Cc1ccc(NC(=O)COc2ncnc3c(Cl)cc(Cl)cc23)cc1[N+](=O)[O-]`: the outcome was inactive.

For `Cc1ccc(C)c(NC(=S)NCCSc2ccc(Cl)cc2)c1`, the outcome was inactive. As for `O=C1c2cccc(OCC(=O)N3N=C(c4cccs4)CC3c3ccc(F)cc3)c2CCN1Cc1cccnc1` (stereo unspecified), the call was inactive. Take `Cc1ccc(NS(=O)(=O)c2ccc(N3C(=O)CCC3=O)cc2)cc1`: the outcome was inactive.

Turning to `CCOc1ccc(NC(=O)Nc2cccs2)cc1`, the compound was called inactive. To `CC(C)CCNC(=O)C12CN(Cc3ccccc3)CC1C(c1cccc([N+](=O)[O-])c1)=NO2` (stereo unspecified) belongs “inactive”; to `O=C(Nc1cc(C(F)(F)F)ccc1Cl)C(NCc1ccccc1)c1ccccc1` (stereo unspecified), “inactive”; to `Cc1oc(CC(C)C)c(CN)c1C(=O)O`, “inactive”. As for `CCOC(=O)C1=C(C)NC(=O)NC1c1c(OCC(=O)N2CCCCC2)ccc2ccccc12` (stereo unspecified), the outcome was inactive. Turning to `COc1ccc(C2=NOC(C(=O)Nc3ccc(C)cc3)C2)cc1OC` (stereo unspecified), the compound was called inactive. On to `Cc1cc([N+](=O)[O-])cc2ncccc12`, for which the compound was classed as inactive. As to `C=CCn1c(SCCOc2ccc(OC)cc2)nnc1C(C)NC(=O)c1ccc(OC)cc1` (stereo unspecified), the compound was called inactive. In the case of `COc1ccc(-n2c(CNc3ccc(C)cc3)nnc2SCc2ccccc2)cc1` it was “inactive”; in that of `Cc1ccc2nc(SCC(=O)c3c(C)[nH]c4ccccc34)[nH]c2c1`, “inactive”. In the case of `CCOC(=O)c1ccccc1C(=O)N1CCOCCOCCOCC1` it was “inactive”. To `CCOC(=O)c1c(-c2ccc(C)o2)csc1N` belongs “inactive”. As to `O=C1N2CCCc3cccc(c32)C12Nc1ccccc1S2` (stereo unspecified), the compound was called inactive. As to `N/C(=N\OC(=O)c1cccs1)C1(c2ccc(Cl)cc2Cl)CC1`, the compound was called inactive. For `Nc1c(C(=O)Nc2ccc(F)cc2)sc2nc(-c3ccco3)ccc12`, the compound was classed as inactive. With `CCOc1ccc(N/C=C/C(=O)c2ccc(OC)cc2)c([N+](=O)[O-])c1`, the result was inactive. For `CCCCCCOC(=O)Sc1nc2ccccc2o1`, the outcome was inactive. Consider `CCCCOC(=O)CSc1nc2c(c(=O)[nH]c(=O)n2C)n1C/C=C(\C)Cl`, for which the compound was classed as inactive. To `O=S1(=O)C=CC(Nc2ccccc2)C1` (stereo unspecified) belongs “inactive”; to `C=CCNC(=O)C(=O)NN=C1CCN(C)CC1`, “inactive”; to `COc1cccc(C(=O)Oc2c(CN3CCOCC3)cc(Cl)c3cccnc23)c1`, “inactive”. As to `COc1ccc2nc(NC(=O)C3CCCN3S(=O)(=O)c3ccc(C)cc3)sc2c1` (stereo unspecified), the compound was classed as inactive. For the compound `c1ccc2[nH]c(CSc3nccs3)nc2c1`, the result was inactive. Turning to `CC(=O)c1ccc(NC(=S)NC(NC(=O)c2ccco2)C(Cl)(Cl)Cl)cc1` (stereo unspecified), the outcome was inactive. Take `CN(C)c1ccc([C@@H]2[C@@H]([N+](=O)[O-])[C@H]3C=Cc4ccccc4N3[C@H]2C(=O)c2ccc(Cl)cc2)cc1`: the result was inactive. As to `O=C(O)c1cc(O)c2c(c1)[C@@H]([C@H]1c3cc(C(=O)O)cc(O)c3C(=O)c3c(O[C@@H]4O[C@H](CO)[C@@H](O)[C@H](O)[C@H]4O)cccc31)c1cccc(OC3O[C@H](CO)[C@@H](O)[C@H](O)[C@H]3O)c1C2=O` (stereo partly specified), the compound was called inactive.

In the case of `O=C(CCN1C(=O)C2C3C=CC(C3)C2C1=O)N1CCN(c2cccc(Cl)c2)CC1` (stereo unspecified), the compound was called inactive. Take `CCCOc1ccc(C2NC(=S)NC(c3ccccc3)=C2C(=O)Nc2ccc(C)cc2)cc1OC` (stereo unspecified): the call was inactive.

On to `CCOC(=O)c1c(C)[nH]c(C)c1C(=O)COC(=O)/C=C/c1cccc(F)c1`, for which the compound was classed as inactive.

Take `c1ccc2c3c([nH]c2c1)-c1[nH]ncc1CC3`: the outcome was inactive. For `COc1ccc(CCN2CC3=C(C2=O)C(c2ccccc2)NC(=O)N3C)cc1OC` (stereo unspecified), the outcome was inactive. To `CC1CCN(S(=O)(=O)c2cccc(C(=O)N(C)C3CCS(=O)(=O)C3)c2)CC1` (stereo unspecified) belongs “inactive”. For `COc1ccc(O)c(/C=c2/sc3nc4cc(C)c(C)cc4n3c2=O)c1`, the compound was called inactive. Regarding `CC(=O)Nc1cccc(OCC(=O)Nc2ccc(F)cc2)c1`, the compound was called inactive.

With `O=C1CSc2ccccc2N1Cc1ccc(F)cc1`, the compound was called inactive.

For the compound `CN1CCN(C(c2cccc(C(F)(F)F)c2)c2nnnn2C(C)(C)C)CC1` (stereo unspecified), the result was inactive. On to `COc1ccccc1N1CCN(C(CNS(=O)(=O)c2ccccc2)c2cccnc2)CC1` (stereo unspecified), for which the compound was classed as inactive. For `CC(=O)c1cccc(NC(=O)Nc2cc3sccc3n2C)c1`, the outcome was inactive. With `O=C(CN1C(=O)COc2ccccc21)Nc1ccc(F)cc1`, the result was inactive. In the case of `O=C(O)C1CC=CCC1C(=O)NC12CC3CC(CC(C3)C1)C2` (stereo unspecified), the compound was called inactive. Consider `CSCCC(NC(=O)c1cccc(C)c1)C(=O)OCC(=O)NC(=O)c1cccn1C` (stereo unspecified), for which the compound was classed as inactive. Consider `CCOC(=O)C1=C(c2ccccc2)N=C2SCC(=O)N2C1c1ccc(O)c(OC)c1` (stereo unspecified), for which the call was inactive. Turning to `COC(=O)Cn1cc(C(=O)c2ccco2)c2ccccc21`, the outcome was inactive. `CCCCn1cnc2sc(-c3ccccc3)cc2c1=O`: the outcome was inactive. As for `Cc1cc2oc(=O)cc(CSc3nc(N)cc(N)n3)c2cc1C`, the result was inactive. In the case of `CC1CCN(c2ccc(NC(=S)NC(=O)c3ccc(-c4cccc([N+](=O)[O-])c4)o3)cc2)CC1` it was “inactive”; in that of `COc1ccc(-c2csc(Nc3cccnc3)n2)cc1`, “inactive”.
